# Shown are actives, neighbours in structure and some others; about 4.5% of the full set was active somewhere.
# Gli-Sufu block – Gli-Sufu pathway antagonists, primary screen, luciferase luminescence, Sufu-KO-LIGHT cells, uHTS; Sufu-KO-LIGHT fibroblasts, Gli luciferase reporter luminescence; inhibition, % at 5 µM; 340,000 tested, 0.74% active; AID 588413, 2011;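 active means inhibition above about 55%, limit read from the data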;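 further: 0% = DMSO-treated cells and 100% = wells with medium but no cells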
# CSC inhib – cancer stem cell viability inhibitors, primary screen, luminescence; cancer stem cell-like cells viability; inhibition, % at 7.5 µM; 300,000 tested, 1.1% active; in the data active means inhibition above about 75%; tested in HMLE shEcad cells
# Beta apoptosis – inhibitors of cytokine-induced beta cell apoptosis, primary screen, luminescence. INS-1E cytokine-induced death, ATP luminescence, 48 h; percent of positive-control rescue, neutral wells zero. protection from apoptosis, % (test concentration not listed). 300,000 tested, 0.8% active. AID 435005, 2010;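 active means Every replicate reaches about 75%, or at least half do and their mean reaches it too, limit read from the data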;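 further: 0% = cytokine-treated negative control wells and 100% = positive control rescue; higher means more ATP so stronger rescue from cytokine killing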
# Mdm2-MdmX inh – inhibitors of human Mdm2-MdmX association, primary screen, cell-based, luminescence, split luciferase, SaOS-2, uHTS; Protein Mdm4 (Homo sapiens) + E3 ubiquitin-protein ligase Mdm2 (Homo sapiens), …; SaOS-2 split-luciferase Mdm2/MdmX complementation; inhibition, % at 8 µM; 330,000 tested, 3% active;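 active means inhibition of at least 50% at 8 µM in the primary screen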
# Target sequence (O15151 whole entry, looked up): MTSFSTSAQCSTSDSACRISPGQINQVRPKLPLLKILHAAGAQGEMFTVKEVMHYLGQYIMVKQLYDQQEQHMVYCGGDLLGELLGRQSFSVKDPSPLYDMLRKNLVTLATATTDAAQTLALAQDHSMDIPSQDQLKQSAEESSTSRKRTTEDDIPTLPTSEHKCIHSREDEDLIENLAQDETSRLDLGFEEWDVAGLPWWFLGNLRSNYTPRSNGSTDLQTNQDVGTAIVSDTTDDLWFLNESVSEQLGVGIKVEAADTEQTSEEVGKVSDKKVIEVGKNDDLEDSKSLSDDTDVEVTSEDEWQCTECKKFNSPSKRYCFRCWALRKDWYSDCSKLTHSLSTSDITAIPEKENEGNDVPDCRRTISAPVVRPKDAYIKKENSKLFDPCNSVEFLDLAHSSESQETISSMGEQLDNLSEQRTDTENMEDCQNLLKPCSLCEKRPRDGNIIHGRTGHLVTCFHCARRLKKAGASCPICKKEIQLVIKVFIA
# Target sequence (Q00987 whole entry, looked up): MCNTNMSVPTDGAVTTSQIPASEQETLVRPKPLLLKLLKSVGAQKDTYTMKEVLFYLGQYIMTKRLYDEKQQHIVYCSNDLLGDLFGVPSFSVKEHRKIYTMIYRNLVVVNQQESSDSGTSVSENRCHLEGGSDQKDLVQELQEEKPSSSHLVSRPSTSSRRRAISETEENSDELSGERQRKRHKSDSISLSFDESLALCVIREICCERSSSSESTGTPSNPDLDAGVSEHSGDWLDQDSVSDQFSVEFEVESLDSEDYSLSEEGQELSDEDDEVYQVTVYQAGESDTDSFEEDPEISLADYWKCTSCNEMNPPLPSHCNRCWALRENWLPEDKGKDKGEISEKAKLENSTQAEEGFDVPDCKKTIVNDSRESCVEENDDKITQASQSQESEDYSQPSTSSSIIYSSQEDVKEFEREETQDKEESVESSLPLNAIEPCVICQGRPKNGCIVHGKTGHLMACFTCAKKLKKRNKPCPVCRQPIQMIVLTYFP
# 697 NFkB inh – inhibitors of PMA/ionomycin-induced NF-kB reporter, 697 cells, primary screen, B-cell NF-kB inhibitor project, cell-based, luminescence, uHTS; 697 B-cell NF-kB luciferase reporter, 16 h; inhibition, % at 4 µM; 330,000 tested, 0.33% active; in the data active means inhibition above about 35%
# Jurkat NFkB inh – inhibitors of induced NF-kB luciferase reporter, primary screen, TCR NF-kB activation inhibitor project, cell-based, luminescence, uHTS. Jurkat, PMA/ionomycin-induced NF-kB luciferase reporter. inhibition, % at 4 µM. 330,000 tested, 0.53% active; in the data active means inhibition above about 50%
# Mdm2 MdmX conf – Mdm2-MdmX complex disruptors, retested hits, confirmation, luminescence, single concentration. shares compounds with Mdm2-MdmX inh. Mdm2-MdmX binding, luminescent assay. inhibition, % at 8 µM. 10,000 tested, 55% active. AID 489028, 2010; in the data active means inhibition above about 40%
# FLuc counter – full-length luciferase signal inhibition, confirmation, counter-screen for Mdm2/MdmX interaction inhibitor project, cell-based, single concentration, SaOS-2; shares compounds with Mdm2-MdmX inh; SaOS-2 full-length luciferase counterscreen, luminescence; inhibition, % at 8 µM; 6,200 tested, 77% active; AID 504607, 2011;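 active means mean inhibition at 8 µM reaching about 37%, which flags the compound as non-specific, limit read from the data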;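 further: p53-null SaOS-2 cells with luciferase driven by a doxycycline-inducible promoter; compound on cells about two nights before reading with doxycycline added after day one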
# * = called active by the depositor; / = no result given.
SMILES,Gli-Sufu block,CSC inhib,Beta apoptosis,Mdm2-MdmX inh,697 NFkB inh,Jurkat NFkB inh,Mdm2 MdmX conf,FLuc counter
CCCC[C@H](CN[C@@H](CNC)[C@H](C)CC)NCCC12CCC(CC1)C2,29,10,73,98*,1,39,98*,50*
Cc1ccc2[nH]c3c(=O)n(CC(=O)Nc4ccccc4N4CCN(C)CC4)ncc3c2c1,12,-13,-9,61*,-24,-5,18,/
C=CCN1C(=O)c2ccc(C(=O)OCC(=O)N3CCN(c4ccccc4)CC3)cc2C1=O,-9,3,3,7,24,1,/,/
COc1cc(NC(=O)c2ccc(C)cc2)ccc1NC(=O)c1cc2ccccc2o1,-12,1,3,57*,-80,-16,23,90*
COc1ccc(S(=O)(=O)N2CCCC(C(=O)NCCC(C)C)C2)cc1 (stereo not drawn),8,-10,7,-14,15,3,/,/
COc1ccc(C(=O)/C=C/c2ccsc2)cc1CSCC(=O)O,33,5,12,20,0,3,/,/
Cc1ccc(S(=O)(=O)c2nc(S(C)(=O)=O)sc2N2CCC(C)CC2)cc1,4,-9,-9,53*,-19,11,7,/
Cc1c2cnn(CC(=O)NCCCN3CC(C)CC(C)C3)c(=O)c2c(C)n1Cc1ccccc1Cl (stereo not drawn),27,-8,-6,20,-39,4,/,/
COC(=O)C1=C(C)N(Cc2ccccc2)C(=NCCc2c[nH]c3ccccc23)N[C@H]1c1cccc(C(F)(F)F)c1,-15,/,2,100*,-6,-3,41*,58*
CC(=O)c1c(C)[nH]c(C(=O)OCc2csc(CC(=O)Nc3ccccc3C)n2)c1C,2,5,-5,51*,-5,6,18,/
CC(C)C[C@H](CO)N(Cc1ccccc1)S(=O)(=O)N(Cc1ccccc1)[C@@H](CO)CC(C)C,11,107*,-5,91*,-2,5,10,/
Cc1cccc(NC(=O)CN(C)C(C)C(=O)Nc2ccc(S(=O)(=O)N3CCCC3)cc2)c1C (stereo not drawn),4,/,/,5,10,15,/,/
COc1ccc(/C(C)=N/NC(=O)c2ccc(NS(=O)(=O)c3cccs3)cc2)cc1,0,8,-2,-3,-5,0,/,/
O=C(N/N=C/c1cccc([N+](=O)[O-])c1)c1cc(-c2ccc3c(c2)OCO3)n[nH]1,34,11,50,52*,-7,-5,32,/
COC(=O)C1CCN(C(=O)COC(=O)c2cc(-c3cccs3)nn2-c2ccccc2)CC1,-10,9,-7,-3,25,4,/,/
COCCNC(=O)[C@H]1N2C(=O)c3ccccc3C2SC1(C)C (stereo partly drawn),3,-11,-9,9,-3,10,/,/
COc1cc(/C=N/N=C(N)N)ccc1OCc1ccccc1Cl,6,63,20,100*,-32,41,39,74*
COc1cc(NC(=O)c2cccc(F)c2)ccc1NC(=O)c1cc2ccccc2o1,30,-4,3,87*,-15,8,62*,86*
CC(=O)c1c(C)[nH]c(C(=O)Nc2ccc(Cl)c(S(=O)(=O)N3CCOCC3)c2)c1C,29,14,-15,59*,13,2,34,/
O=C(N=C1SC2CS(=O)(=O)CC2N1c1ccccc1Cl)C1CCCO1 (stereo not drawn),-10,1,-4,5,14,1,/,/
Oc1ccc(Cl)cc1-c1cc(-c2cccc(Br)c2)n[nH]1,16,90*,18,62*,-17,9,33,/
COc1cc(/C=N/NC(N)=O)ccc1OCC(=O)Nc1cc(C)c(C)cc1Br,6,7,0,81*,12,-5,50*,106*
CNC[C@H](Cc1cccc2ccccc12)NC[C@H](CCSC)NCC1CCC(C(C)(C)C)CC1 (stereo partly drawn),/,90*,-1,60*,7,0,5,/
Cc1nn(Cc2c(Cl)cccc2Cl)c(C)c1NC(=O)c1cn(-c2ccccc2)nc1-c1ccccc1,36,165*,106*,98*,-31,25,99*,37*
COc1ccc(CN(C)C(=O)c2[nH]c(C)c(C(C)=O)c2C)cc1F,13,1,-5,11,2,10,/,/
SMILES,Gli-Sufu block,CSC inhib,Beta apoptosis,Mdm2-MdmX inh,697 NFkB inh,Jurkat NFkB inh,Mdm2 MdmX conf,FLuc counter
CCc1cc(SC#N)cc(C)c1NC(=O)CCl,5,56,99*,81*,4,17,41*,55*
Cc1ccc2nc(/C(C#N)=C/c3cn[nH]c3-c3ccc(F)cc3)[nH]c2c1,-7,41,7,66*,-41,37,57*,48*
O=C(O)Cn1nnc(-c2ccc(OCc3ccccc3)cc2)n1,-36,-13,-1,/,/,/,/,/
COc1ccc(C(=O)O/N=C(\N)c2ccc(OC)c(OC)c2)cc1,-21,-10,-3,86*,-107,-109,18,/
CCOC(=O)c1c(NC(=O)CC(C)C)sc(C(C)=O)c1C,-4,-10,/,17,-8,16,/,/
Cc1ccc(/C=C/C(=O)NCCc2cccc(Cl)c2)o1,14,23,-4,-20,-23,6,/,/
Cc1ccc(/C(N)=N/OC(=O)c2ccc3ccccc3c2)cc1,-33,-7,-5,94*,-111,-55,38,117*
Nc1nc(N)nc(-c2ccc(Cl)c(Cl)c2)n1,-114,0,-16,50*,-117,-71,35,/
O=C(Nc1cccc(Cl)c1)Nc1ccc(Br)cc1F,-20,/,/,82*,-33,-39,80*,55*
Cc1ccc2c(C)nc(Nc3nc(CSc4nnnn4-c4ccccc4)cc(=O)[nH]3)nc2c1,15,-7,-7,89*,11,5,61*,63*
N=c1c2c(-c3ccccc3)c(-c3ccccc3)n(Cc3ccco3)c2ncn1CCN1CCOCC1,19,-4,3,55*,-29,-6,33,/

# High-throughput results from PubChem.
